Assay results from PubChem BioAssay (EPA / NIEHS).
Activity calls are given as the source filed them. How the source made its calls: active means hit-call score of the fitted dose curve at least 0.9, where 1 is the maximum; inactive means score below 0.9.

Assays:
Settings in all cases: mRNA level, 48 h; actives raise or lower the signal
[1] = read-out: Apoptosis regulator Bcl-2 (Homo sapiens) (UniProt P10415); experiment: LTEA_HepaRG_BCL2: Life Technologies and Expression Analysis (LTEA) Assay for Bcl-2 gene using HepaRG (AID 2283475)
Method in brief: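 Each chemical was tested in duplicate on HepaRG cultures held in serum-free induction medium for 48 h, highest concentration 100 uM with half-log dilutions. Transcript levels came from multiplexed qRT-PCR, normalised to housekeeping genes; activity was scored in either direction relative to DMSO.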

[2] = read-out: Bcl-2 (BID) gene, BID (gene 637); experiment: LTEA_HepaRG_BID: Life Technologies and Expression Analysis (LTEA) Assay for Bcl-2 (BID) gene using HepaRG (AID 2283476)
Method in brief: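 Assay used HepaRG hepatic cells treated 48 h in serum-free medium with half-log dilutions from 100 uM. Endpoint: BID mRNA, qRT-PCR, normalized to ACTB/GAPDH/POLR2A.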

Caspase-3 (Homo sapiens) = Caspase-3 (Homo sapiens) (UniProt P42574); experiment: LTEA_HepaRG_CASP3: Life Technologies and Expression Analysis (LTEA) Assay for cysteine-aspartic acid protease (CASP3) using HepaRG (AID 2283477)
Method in brief: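 Differentiated HepaRG cells, plated 48 h, were treated in duplicate in serum-free induction medium for 48 h with eight half-log concentrations up to 100 uM in 0.5% DMSO. CASP3 mRNA measured by qRT-PCR, normalized to ACTB, GAPDH, POLR2A.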

[3] = read-out: Cytochrome P450 (CYP24A1), CYP24A1 (gene 1591); experiment: LTEA_HepaRG_CYP24A1: Life Technologies and Expression Analysis (LTEA) Assay for Cytochrome P450 (CYP24A1) using HepaRG (AID 2283478)
Method in brief: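 HepaRG cells plated 48 h, then exposed in duplicate in serum-free induction medium for 48 h to 8-point half-log series from 100 uM in 0.5% DMSO. CYP24A1 mRNA by Fluidigm qRT-PCR, normalized to ACTB, GAPDH, POLR2A; bidirectional fit versus DMSO.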

[4] = read-out: Cytochrome P450 (CYP1A2), CYP1A2 (gene 1544); experiment: LTEA_HepaRG_CYP1A2: Life Technologies and Expression Analysis (LTEA) Assay for Cytochrome P450 (CYP1A2) using HepaRG (AID 2283479)
Method in brief: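 Differentiated human HepaRG cells in serum-free induction medium exposed 48 hours in duplicate to 8 half-log concentrations from 100 uM, 0.5% DMSO. CYP1A2 mRNA quantified by qRT-PCR, normalized to ACTB, GAPDH and POLR2A; bidirectional fitting versus DMSO.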

[5] = read-out: cysteine-aspartic acid protease (CASP8), CASP8 (gene 841); experiment: LTEA_HepaRG_CASP8: Life Technologies and Expression Analysis (LTEA) Assay for cysteine-aspartic acid protease (CASP8) using HepaRG (AID 2283480)
Method in brief: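 qRT-PCR readout of CASP8 mRNA, normalized to three housekeeping genes, after 48 h chemical exposure of HepaRG cells; 8-point half-log series, top 100 uM, 0.5% DMSO vehicle. Bidirectional curve fitting against DMSO baseline.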

[6] = read-out: Cytochrome P450 (CYP2B6), CYP2B6 (gene 1555); experiment: LTEA_HepaRG_CYP2B6: Life Technologies and Expression Analysis (LTEA) Assay for Cytochrome P450 (CYP2B6) using HepaRG (AID 2283481)
Method in brief: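 Differentiated human HepaRG cells in serum-free induction medium, dosed in duplicate for 48 h over 8 half-log concentrations topping at 100 uM (0.5% DMSO). CYP2B6 mRNA measured by TaqMan qRT-PCR, normalized to ACTB, GAPDH, POLR2A; bidirectional fit versus DMSO.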

[7] = read-out: Cytochrome P450 2C19 (Homo sapiens) (UniProt P33261); experiment: LTEA_HepaRG_CYP2C19: Life Technologies and Expression Analysis (LTEA) Assay for CYP2C19 using HepaRG (AID 2283482)
Method in brief: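 Differentiated HepaRG cells in serum-free induction medium exposed 48 h in duplicate, 8 concentrations from 100 uM by half-log steps in 0.5% DMSO. CYP2C19 mRNA measured by TaqMan qRT-PCR, normalized to ACTB, GAPDH, POLR2A. Bidirectional fit versus DMSO.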

CYP2C8 (gene 1558) = experiment: LTEA_HepaRG_CYP2C8: Life Technologies and Expression Analysis (LTEA) Assay for CYP2C8 using HepaRG (AID 2283483)
Method in brief: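 HepaRG (human liver line), 48 h chemical exposure, 8-pt half-log series from 100 uM, 0.5% DMSO vehicle. Readout: CYP2C8 transcript by qRT-PCR, housekeeping-normalized. Bidirectional fit vs DMSO baseline.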

CYP2C9 (gene 1559) = experiment: LTEA_HepaRG_CYP2C9: Life Technologies and Expression Analysis (LTEA) Assay for CYP2C9 using HepaRG (AID 2283484)
Method in brief: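 HepaRG, 48 h dosing, 8-pt half-log series, top 100 uM, 0.5% DMSO vehicle. Read-out: CYP2C9 transcript by TaqMan qRT-PCR, housekeeping-normalized (ACTB/GAPDH/POLR2A). Gain or loss fitted vs DMSO baseline.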

CYP2E1 (gene 1571) = experiment: LTEA_HepaRG_CYP2E1: Life Technologies and Expression Analysis (LTEA) Assay for CYP2E1 using HepaRG (AID 2283485)
Method in brief: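 Assay uses 48 h exposure of HepaRG hepatic cells, eight concentrations to 100 uM. Expression of CYP2E1 is quantified by TaqMan qRT-PCR with ACTB, GAPDH and POLR2A normalization; curves fitted in both directions relative to vehicle.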

CYP4A11 (gene 1579) = experiment: LTEA_HepaRG_CYP4A11: Life Technologies and Expression Analysis (LTEA) Assay for CYP4A11 using HepaRG (AID 2283486)
Method in brief: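 Differentiated HepaRG cells, 48 h after plating, exposed in duplicate for 48 h to 8 half-log concentrations up to 100 uM in 0.5% DMSO in serum-free induction medium. CYP4A11 mRNA measured by TaqMan qRT-PCR, normalized to ACTB, GAPDH and POLR2A.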

[8] = read-out: DNA damage-inducible transcript 3 (DDIT3), DDIT3 (gene 1649); experiment: LTEA_HepaRG_DDIT3: Life Technologies and Expression Analysis (LTEA) Assay for DNA damage-inducible transcript 3 (DDIT3) using HepaRG (AID 2283488)
Method in brief: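 Eight-point concentration-response (100 uM highest, half-log dilutions) in HepaRG, 48 h, duplicate wells. Endpoint: qRT-PCR mRNA, normalized (ACTB, GAPDH, POLR2A), bidirectional fitting with DMSO as baseline.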

[9] = read-out: Pro-epidermal growth factor (Homo sapiens) (UniProt P01133); experiment: LTEA_HepaRG_EGF: Life Technologies and Expression Analysis (LTEA) Assay for Epidermal growth factor (EGF) using HepaRG (AID 2283489)
Method in brief: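 HepaRG cells (~100,000/well, 48 h pre-culture) exposed in duplicate for 48 h in serum-free induction medium to 8 half-log concentrations up to 100 uM in 0.5% DMSO. EGF mRNA by qRT-PCR, normalized to ACTB/GAPDH/POLR2A; bidirectional fit versus DMSO.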

[10] = read-out: Early growth response protein 1 (EGR1) transcription factor, EGR1 (gene 1958); experiment: LTEA_HepaRG_EGR1: Life Technologies and Expression Analysis (LTEA) Assay for Early growth response protein 1 (EGR1) transcription factor using HepaRG (AID 2283490)
Method in brief: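 HepaRG, 48 h exposure, 8-pt half-log series from 100 uM, 0.5% DMSO vehicle; EGR1 transcript by TaqMan qRT-PCR (Fluidigm array), housekeeping-normalized; bidirectional fit relative to DMSO baseline.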

[11] = read-out: Ezrin (EZR), EZR (gene 7430); experiment: LTEA_HepaRG_EZR: Life Technologies and Expression Analysis (LTEA) Assay for Ezrin (EZR) using HepaRG (AID 2283491)
Method in brief: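 Gain or loss of EZR mRNA is scored relative to 0.5% DMSO in human HepaRG cultures treated 48 h with test chemicals in duplicate, eight half-log concentrations from 100 uM.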

[12] = read-out: Cytochrome P450 3A7 (Homo sapiens) (UniProt P24462); experiment: LTEA_HepaRG_CYP3A7: Life Technologies and Expression Analysis (LTEA) Assay for CYP3A7 using HepaRG (AID 2283492)
Method in brief: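 Differentiated HepaRG cells in serum-free induction medium exposed 48 h in duplicate to 8-point half-log series from 100 uM top in 0.5% DMSO. CYP3A7 mRNA by qRT-PCR, normalized to ACTB/GAPDH/POLR2A, bidirectional fit versus DMSO.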

CYP3A5 (gene 1577) = experiment: LTEA_HepaRG_CYP3A5: Life Technologies and Expression Analysis (LTEA) Assay for CYP3A5 using HepaRG (AID 2283493)
Method in brief: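 Readout was CYP3A5 mRNA by qRT-PCR. HepaRG cultures were exposed for 48 h in serum-free induction medium to chemicals at up to 100 uM, and responses were fitted in both directions relative to DMSO vehicle.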

[13] = read-out: Fatty Acid-Binding Protein 1 (FABP1), FABP1 (gene 2168); experiment: LTEA_HepaRG_FABP1: Life Technologies and Expression Analysis (LTEA) Assay for Fatty Acid-Binding Protein 1 (FABP1) using HepaRG (AID 2283494)
Method in brief: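 qRT-PCR readout of FABP1 transcript (normalized to three housekeeping genes) after 48 h chemical exposure of HepaRG cells; eight concentrations, half-log steps, max 100 uM, 0.5% DMSO vehicle; gain or loss fitted relative to DMSO baseline.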

[14] = read-out: Cytochrome P450 3A4 (Homo sapiens) (UniProt P08684); experiment: LTEA_HepaRG_CYP3A4: Life Technologies and Expression Analysis (LTEA) Assay for CYP3A4 using HepaRG (AID 2283487)
Method in brief: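 In a human hepatic line (HepaRG), duplicate wells were treated 48 h with up to 100 uM chemical in half-log dilutions. Endpoint: CYP3A4 mRNA induction or loss relative to 0.5% DMSO vehicle, by qRT-PCR.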

Measured: AC50

Sequence of Cytochrome P450 2C19 (Homo sapiens) (P33261 whole entry, looked up): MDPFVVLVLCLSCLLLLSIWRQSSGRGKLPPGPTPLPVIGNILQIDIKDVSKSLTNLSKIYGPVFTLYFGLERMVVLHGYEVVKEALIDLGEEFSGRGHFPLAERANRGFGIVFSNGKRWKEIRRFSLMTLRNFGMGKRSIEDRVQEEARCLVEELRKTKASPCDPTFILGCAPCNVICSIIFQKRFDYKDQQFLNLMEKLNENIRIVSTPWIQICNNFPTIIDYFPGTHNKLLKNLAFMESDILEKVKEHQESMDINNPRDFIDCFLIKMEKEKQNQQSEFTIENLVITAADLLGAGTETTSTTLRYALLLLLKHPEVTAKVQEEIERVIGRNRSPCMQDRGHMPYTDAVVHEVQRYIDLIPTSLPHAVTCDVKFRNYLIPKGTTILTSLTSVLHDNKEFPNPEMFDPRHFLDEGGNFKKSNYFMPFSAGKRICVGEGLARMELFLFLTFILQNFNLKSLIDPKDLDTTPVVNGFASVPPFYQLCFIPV
Sequence of Caspase-3 (Homo sapiens) (P42574 whole entry, looked up): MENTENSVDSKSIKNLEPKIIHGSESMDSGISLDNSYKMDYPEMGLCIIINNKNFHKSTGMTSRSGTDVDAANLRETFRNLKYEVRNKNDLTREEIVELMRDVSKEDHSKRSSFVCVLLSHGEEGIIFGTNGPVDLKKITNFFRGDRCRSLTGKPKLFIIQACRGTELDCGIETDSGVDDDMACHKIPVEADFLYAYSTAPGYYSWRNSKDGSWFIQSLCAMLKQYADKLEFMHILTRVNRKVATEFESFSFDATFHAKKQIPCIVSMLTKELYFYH
Sequence of Apoptosis regulator Bcl-2 (Homo sapiens) (P10415 whole entry, looked up): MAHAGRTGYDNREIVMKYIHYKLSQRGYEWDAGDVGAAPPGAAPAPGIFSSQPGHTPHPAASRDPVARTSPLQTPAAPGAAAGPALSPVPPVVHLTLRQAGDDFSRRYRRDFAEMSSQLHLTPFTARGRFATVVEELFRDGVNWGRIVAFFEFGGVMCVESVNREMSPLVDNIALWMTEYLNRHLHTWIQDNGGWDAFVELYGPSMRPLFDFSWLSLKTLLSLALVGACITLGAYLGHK
Sequence of Cytochrome P450 3A7 (Homo sapiens) (P24462 whole entry, looked up): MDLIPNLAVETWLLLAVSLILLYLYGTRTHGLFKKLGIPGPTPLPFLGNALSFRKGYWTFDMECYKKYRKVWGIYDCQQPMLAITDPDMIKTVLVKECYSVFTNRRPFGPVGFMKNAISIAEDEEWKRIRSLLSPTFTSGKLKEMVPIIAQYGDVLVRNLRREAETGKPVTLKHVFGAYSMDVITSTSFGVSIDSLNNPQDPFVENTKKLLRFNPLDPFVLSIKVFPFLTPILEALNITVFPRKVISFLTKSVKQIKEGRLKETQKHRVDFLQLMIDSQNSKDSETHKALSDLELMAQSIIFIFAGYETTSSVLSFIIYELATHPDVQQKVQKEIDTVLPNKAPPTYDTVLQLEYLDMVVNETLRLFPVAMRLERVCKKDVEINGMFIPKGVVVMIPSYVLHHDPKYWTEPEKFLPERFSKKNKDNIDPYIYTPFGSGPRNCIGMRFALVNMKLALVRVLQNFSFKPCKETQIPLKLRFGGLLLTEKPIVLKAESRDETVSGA
Sequence of Cytochrome P450 3A4 (Homo sapiens) (P08684 whole entry, looked up): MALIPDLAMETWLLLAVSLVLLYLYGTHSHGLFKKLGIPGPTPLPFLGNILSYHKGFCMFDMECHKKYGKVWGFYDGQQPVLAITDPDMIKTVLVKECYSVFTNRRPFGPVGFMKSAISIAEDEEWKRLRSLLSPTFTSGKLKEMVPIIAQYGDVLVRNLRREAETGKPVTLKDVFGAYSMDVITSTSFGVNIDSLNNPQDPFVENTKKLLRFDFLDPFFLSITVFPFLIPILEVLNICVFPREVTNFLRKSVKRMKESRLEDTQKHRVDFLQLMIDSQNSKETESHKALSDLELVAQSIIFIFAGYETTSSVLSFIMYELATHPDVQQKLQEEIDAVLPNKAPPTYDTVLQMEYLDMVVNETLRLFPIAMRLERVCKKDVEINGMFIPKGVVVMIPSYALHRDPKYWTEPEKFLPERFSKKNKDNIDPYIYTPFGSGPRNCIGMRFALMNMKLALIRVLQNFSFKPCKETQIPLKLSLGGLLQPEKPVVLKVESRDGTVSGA

CCNc1nc(N)nc(Cl)n1
active: [6] 6.87 µM | [7] 6.65 µM | CYP2E1 (gene 1571) 50 µM | [12] 9.92 µM
inactive: [1] | [2] | Caspase-3 (Homo sapiens) | [3] | [4] | [5] | CYP2C8 (gene 1558) | CYP2C9 (gene 1559) | CYP4A11 (gene 1579) | [8] | [9] | [10] | [11] | CYP3A5 (gene 1577) | [13]

OB(O)O
inactive: [1] | [2] | Caspase-3 (Homo sapiens) | [3] | [4] | [5] | [6] | [7] | CYP2C8 (gene 1558) | CYP2C9 (gene 1559) | CYP2E1 (gene 1571) | CYP4A11 (gene 1579) | [8] | [9] | [10] | [11] | [12] | CYP3A5 (gene 1577) | [13]

CCOC(=O)COc1cc(-n2ncc(C(F)(F)F)c(C)c2=O)c(F)cc1Cl
active: [6] 50 µM | [12] 28.9 µM
inactive: [1] | [2] | Caspase-3 (Homo sapiens) | [3] | [4] | [5] | [7] | CYP2C8 (gene 1558) | CYP2C9 (gene 1559) | CYP2E1 (gene 1571) | CYP4A11 (gene 1579) | [8] | [9] | [10] | [11] | CYP3A5 (gene 1577) | [13]

N#CSCSc1nc2ccccc2s1
inactive: [1] | [2] | Caspase-3 (Homo sapiens) | [4] | [5] | [6] | [7] | CYP2C8 (gene 1558) | [14] | [8] | [9] | [10] | [11] | CYP3A5 (gene 1577)
active: [3] 12.4 µM | CYP2C9 (gene 1559) 75.3 µM | CYP2E1 (gene 1571) 81.2 µM | CYP4A11 (gene 1579) 94.4 µM | [12] 64.3 µM | [13] 88.5 µM

CC1(C)C(C=C(Cl)Cl)C1C(=O)OCc1cccc(Oc2ccccc2)c1 (stereo not given)
active: [4] 11 µM | [6] 12 µM | CYP2E1 (gene 1571) 26.2 µM | [12] 18.3 µM
inactive: [1] | [2] | Caspase-3 (Homo sapiens) | [3] | [5] | [7] | CYP2C8 (gene 1558) | CYP2C9 (gene 1559) | CYP4A11 (gene 1579) | [8] | [9] | [10] | [11] | CYP3A5 (gene 1577) | [13]

COC(=O)c1ccccc1C(=O)O
inactive: [1] | [2] | Caspase-3 (Homo sapiens) | [3] | [4] | [5] | [6] | [7] | CYP2C8 (gene 1558) | CYP2C9 (gene 1559) | CYP2E1 (gene 1571) | CYP4A11 (gene 1579) | [8] | [9] | [10] | [11] | [12] | CYP3A5 (gene 1577) | [13]
